{"source": "the supplement of paper PMC3616981", "note": "± gives the standard deviation of the averaged measurements.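 Note: Co-cultures of keratinocytes, bronchial epithelial and smooth muscle cells, fibroblasts, HUVECs and PBMCs under stimuli like LPS, TNF-α, IFN-γ, IL-1β, TGF-β or EGF, SRB reflecting cytotoxicity.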"}
{"compound": "CC(C)c1cccc(C(C)C)c1N1C(=O)c2ccc(O)cc2C1=O", "assay": "BioMAP readout fold decrease vs vehicle (vehicle/treated); higher = stronger decrease of the readout vs vehicle (values <1 mean increase)", "conditions": "1.48 µM", "description": "(§1)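 BioSeek BioMAP human primary cell (co-)culture systems (3C, 4H, LPS, SAg, BE3C, CASM3C, hDFCGF, KF3CT) treated with 5HPP-33 at 1.48, 4.44, 13.3 and 40 µM. Read-outs are protein levels by ELISA, proliferation and SRB total protein. Duplicate rows per assay are averaged as replicates. Tested in ToxCast Phase II for this study; exposure time not stated.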"}
{"target": "CASM3C_IL8", "BioMAP readout fold decrease": "1.02 ± 0.02"}
{"target": "4H_Eotaxin3", "BioMAP readout fold decrease": "0.9561 ± 0.0065"}
{"target": "LPS_VCAM1", "BioMAP readout fold decrease": "1.14 ± 0.055"}
{"target": "hDFCGF_TIMP1", "BioMAP readout fold decrease": "0.847 ± 0.061"}
{"target": "3C_IL8", "BioMAP readout fold decrease": "0.994 ± 0.019"}
{"target": "hDFCGF_MIG", "BioMAP readout fold decrease": "1.01 ± 0.012"}
{"target": "3C_hLADR", "BioMAP readout fold decrease": "1.04 ± 0.038"}
{"target": "BE3C_MMP1", "BioMAP readout fold decrease": "1.073 ± 0.0092"}
{"target": "4H_MCP1", "BioMAP readout fold decrease": "1.01 ± 0.026"}
{"target": "CASM3C_VCAM1", "BioMAP readout fold decrease": "1.05 ± 0.029"}
{"target": "SAg_CD69", "BioMAP readout fold decrease": "1.13 ± 0.076"}
{"target": "SAg_SRB", "BioMAP readout fold decrease": "0.9638 ± 0.0049"}
{"target": "BE3C_PAI1", "BioMAP readout fold decrease": "1.18 ± 0.056"}
{"target": "3C_MCP1", "BioMAP readout fold decrease": "1.04 ± 0.015"}
{"target": "hDFCGF_VCAM1", "BioMAP readout fold decrease": "1.18 ± 0.2"}
{"target": "CASM3C_uPAR", "BioMAP readout fold decrease": "1.15 ± 0.1"}
{"target": "SAg_IL8", "BioMAP readout fold decrease": "1.12 ± 0.039"}
{"target": "KF3CT_MCP1", "BioMAP readout fold decrease": "1.03 ± 0.041"}
{"target": "LPS_CD40", "BioMAP readout fold decrease": "1.33 ± 0.17"}
{"target": "LPS_PGE2", "BioMAP readout fold decrease": "0.966 ± 0.071"}
{"target": "LPS_MCSF", "BioMAP readout fold decrease": "1.081 ± 0.0067"}
{"target": "KF3CT_uPA", "BioMAP readout fold decrease": "1.016 ± 0.0099"}
{"target": "LPS_TissueFactor", "BioMAP readout fold decrease": "0.905 ± 0.021"}
{"target": "4H_VEGFRII", "BioMAP readout fold decrease": "1.07 ± 0.028"}
{"target": "hDFCGF_Proliferation", "BioMAP readout fold decrease": "1.22 ± 0.13"}
{"target": "KF3CT_MMP9", "BioMAP readout fold decrease": "0.991 ± 0.0099"}
{"target": "BE3C_tPA", "BioMAP readout fold decrease": "0.995 ± 0.012"}
{"target": "CASM3C_MIG", "BioMAP readout fold decrease": "0.9799 ± 0.0029"}
{"target": "SAg_Eselectin", "BioMAP readout fold decrease": "1.14 ± 0.027"}
{"target": "BE3C_MIG", "BioMAP readout fold decrease": "0.992 ± 0.016"}
{"target": "BE3C_SRB", "BioMAP readout fold decrease": "0.9933 ± 0.0058"}
{"compound": "CC(C)c1cccc(C(C)C)c1N1C(=O)c2ccc(O)cc2C1=O", "assay": "BioMAP readout fold decrease vs vehicle (vehicle/treated); higher = stronger decrease of the readout vs vehicle (values <1 mean increase)", "conditions": "4.44 µM", "description": "as §1"}
{"target": "CASM3C_IL8", "BioMAP readout fold decrease": "1.074 ± 0.0085"}
{"target": "4H_Eotaxin3", "BioMAP readout fold decrease": "0.875 ± 0.022"}
{"target": "LPS_VCAM1", "BioMAP readout fold decrease": "1.55 ± 0.14"}
{"target": "hDFCGF_TIMP1", "BioMAP readout fold decrease": "0.78536 ± 0.00052"}
{"target": "3C_IL8", "BioMAP readout fold decrease": "0.925 ± 0.011"}
{"target": "hDFCGF_MIG", "BioMAP readout fold decrease": "1.01 ± 0.0026"}
{"target": "3C_hLADR", "BioMAP readout fold decrease": "1.55 ± 0.048"}
{"target": "BE3C_MMP1", "BioMAP readout fold decrease": "1.01 ± 0.017"}
{"target": "4H_MCP1", "BioMAP readout fold decrease": "0.699 ± 0.023"}
{"target": "CASM3C_VCAM1", "BioMAP readout fold decrease": "1.0767 ± 0.00049"}
{"target": "SAg_CD69", "BioMAP readout fold decrease": "1.24 ± 0.035"}
{"target": "SAg_SRB", "BioMAP readout fold decrease": "1.1 ± 0.021"}
{"target": "BE3C_PAI1", "BioMAP readout fold decrease": "1.236 ± 0.012"}
{"target": "3C_MCP1", "BioMAP readout fold decrease": "0.986 ± 0.0064"}
{"target": "hDFCGF_VCAM1", "BioMAP readout fold decrease": "1.32 ± 0.063"}
{"target": "CASM3C_uPAR", "BioMAP readout fold decrease": "1.21 ± 0.037"}
{"target": "SAg_IL8", "BioMAP readout fold decrease": "1.19 ± 0.029"}
{"target": "KF3CT_MCP1", "BioMAP readout fold decrease": "0.926 ± 0.043"}
{"target": "LPS_CD40", "BioMAP readout fold decrease": "1.67 ± 0.1"}
{"target": "LPS_PGE2", "BioMAP readout fold decrease": "0.863 ± 0.057"}
{"target": "LPS_MCSF", "BioMAP readout fold decrease": "1.32 ± 0.11"}
{"target": "KF3CT_uPA", "BioMAP readout fold decrease": "1.015 ± 0.01"}
{"target": "LPS_TissueFactor", "BioMAP readout fold decrease": "0.9505 ± 0.0063"}
{"target": "4H_VEGFRII", "BioMAP readout fold decrease": "1.03 ± 0.021"}
{"target": "hDFCGF_Proliferation", "BioMAP readout fold decrease": "2.66 ± 0.091"}
{"target": "KF3CT_MMP9", "BioMAP readout fold decrease": "1.17 ± 0.028"}
{"target": "BE3C_tPA", "BioMAP readout fold decrease": "0.805 ± 0.042"}
{"target": "CASM3C_MIG", "BioMAP readout fold decrease": "0.9517 ± 0.009"}
{"target": "SAg_Eselectin", "BioMAP readout fold decrease": "1.02 ± 0.041"}
{"target": "BE3C_MIG", "BioMAP readout fold decrease": "1 ± 0.021"}
{"target": "BE3C_SRB", "BioMAP readout fold decrease": "0.9934 ± 0.0085"}
{"compound": "CC(C)c1cccc(C(C)C)c1N1C(=O)c2ccc(O)cc2C1=O", "assay": "BioMAP readout fold decrease vs vehicle (vehicle/treated); higher = stronger decrease of the readout vs vehicle (values <1 mean increase)", "conditions": "13.3 µM", "description": "as §1"}
{"target": "CASM3C_IL8", "BioMAP readout fold decrease": "0.938 ± 0.016"}
{"target": "4H_Eotaxin3", "BioMAP readout fold decrease": "1.02 ± 0.032"}
{"target": "LPS_VCAM1", "BioMAP readout fold decrease": "2.13 ± 0.16"}
{"target": "hDFCGF_TIMP1", "BioMAP readout fold decrease": "0.608 ± 0.042"}
{"target": "3C_IL8", "BioMAP readout fold decrease": "0.7655 ± 0.0039"}
{"target": "hDFCGF_MIG", "BioMAP readout fold decrease": "1.02 ± 0.027"}
{"target": "3C_hLADR", "BioMAP readout fold decrease": "4.27 ± 0.47"}
{"target": "BE3C_MMP1", "BioMAP readout fold decrease": "0.9184 ± 0.0038"}
{"target": "4H_MCP1", "BioMAP readout fold decrease": "0.623 ± 0.0095"}
{"target": "CASM3C_VCAM1", "BioMAP readout fold decrease": "1.19 ± 0.023"}
{"target": "SAg_CD69", "BioMAP readout fold decrease": "1.52 ± 0.077"}
{"target": "SAg_SRB", "BioMAP readout fold decrease": "1.299 ± 0.011"}
{"target": "BE3C_PAI1", "BioMAP readout fold decrease": "1.5 ± 0.03"}
{"target": "3C_MCP1", "BioMAP readout fold decrease": "0.8619 ± 0.0073"}
{"target": "hDFCGF_VCAM1", "BioMAP readout fold decrease": "2.03 ± 0.15"}
{"target": "CASM3C_uPAR", "BioMAP readout fold decrease": "1.29 ± 0.05"}
{"target": "SAg_IL8", "BioMAP readout fold decrease": "0.963 ± 0.026"}
{"target": "KF3CT_MCP1", "BioMAP readout fold decrease": "0.7754 ± 0.0028"}
{"target": "LPS_CD40", "BioMAP readout fold decrease": "2.699 ± 0.02"}
{"target": "LPS_PGE2", "BioMAP readout fold decrease": "0.841 ± 0.037"}
{"target": "LPS_MCSF", "BioMAP readout fold decrease": "1.686 ± 0.0043"}
{"target": "KF3CT_uPA", "BioMAP readout fold decrease": "0.969 ± 0.012"}
{"target": "LPS_TissueFactor", "BioMAP readout fold decrease": "1.04 ± 0.02"}
{"target": "4H_VEGFRII", "BioMAP readout fold decrease": "1.2 ± 0.076"}
{"target": "hDFCGF_Proliferation", "BioMAP readout fold decrease": "4.594 ± 0.011"}
{"target": "KF3CT_MMP9", "BioMAP readout fold decrease": "1.45 ± 0.081"}
{"target": "BE3C_tPA", "BioMAP readout fold decrease": "1.1 ± 0.071"}
{"target": "CASM3C_MIG", "BioMAP readout fold decrease": "0.96395 ± 0.0005"}
{"target": "SAg_Eselectin", "BioMAP readout fold decrease": "1.14 ± 0.087"}
{"target": "BE3C_MIG", "BioMAP readout fold decrease": "1.036 ± 0.0018"}
{"target": "BE3C_SRB", "BioMAP readout fold decrease": "1.0272 ± 0.001"}
